# From PubChem BioAssay (NCI)
# “And” between values parts separate entries of the source, which are not always exact repeats. Equal entries are not always repeated. This is part of a sample that, as a whole, favours compounds with a hit. Of some 83,000 tested, about 20% had one in any assay.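 A percent growth of 40 corresponds to 60% growth inhibition; 0 means no net growth; -100 means all cells died. Active threshold: below 10.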 The source made the active and inactive calls.
# Test system: MDA-MB-468 breast
# Test: NCI-60 one-dose screen, 48 h (100 = growth as untreated, 0 = no growth, -100 = all killed)
# Conditions: 10 µM unless noted
row,Compound,growth
1,COc1cc(-c2nc(SC(C)C)n(C(C)C)c(=O)c2C#N)ccc1OCc1ccccc1,66.8% (inactive)
2,COc1ccc(NC(=O)[C@@H]2C[C@H]2c2ccccc2)c(C(N)=O)c1,101% (inactive)
3,O=C(Nc1ccc(F)cc1)Nc1ccc(NC(=O)c2cc(Cl)nc3ccccc23)cc1,38.7% (inactive)
4,N#CC1=C(N)Oc2c(ccc3ccccc23)C1c1ccc([N+](=O)[O-])cc1 (stereo not given),90% (inactive)
5,COc1cccc2c1C=CC1(O2)Oc2cccc(OC)c2C=C1C (stereo not given),39.5% (inactive)
6,COc1ccccc1Nc1nnc(-c2ccc(Cl)cc2)o1,14% (inactive)
7,COc1cc2cc3cc4cc(OC)c(OC)cc4c(C)[n+]3cc2cc1OC (tested in a mixture with another compound),44% (inactive)
8,CCN1CCN(CCNc2nccc(-c3c(-c4cccc(O)c4)nc4sccn34)n2)S1(=O)=O,86.7% (inactive) and 81.1% (inactive)
9,CN(C)c1ccc(C(=C2C=CC(=[N+](C)C)C=C2)c2ccc(N(C)C)cc2)cc1,-82.4% (active)
10,CC1(C)N=C(N)N=C(N)N1c1ccc(F)c(C(F)(F)F)c1,65.1% (inactive)
11,Cc1cc(C(C#N)c2ccc(Cl)cc2)c(Cl)cc1NC(=O)c1cc(I)cc(I)c1O (stereo not given),58.9% (inactive)
12,CC(=O)NC(C)(C)C(=O)N1CCC[C@H]1C(=O)NC(C)(C)C(=O)N[C@@H](C)C(=O)NC(C)(C)C(=O)N[C@@H](C)C(=O)N[C@@H](CCC(N)=O)C(=O)NC(C)(C)C(=O)N[C@H](C(=O)NC(C)(C)C(=O)NCC(=O)N[C@@H](CC(C)C)C(=O)NC(C)(C)C(=O)N1CCC[C@H]1C(=O)N[C@H](C(=O)NC(C)(C)C(=O)NC(C)(C)C(=O)N[C@@H](CCC(N)=O)C(=O)N[C@@H](CCC(N)=O)C(=O)N[C@H](CO)Cc1ccccc1)C(C)C)C(C)C,3.71% [4.25 µM] (active)
13,Cc1ccc2c(n1)C(=O)C(Oc1ccc(F)cc1)=CC2=O,87.7% (inactive)
14,O=CC(O)C(O)C(O)CO (stereo not given),104% (inactive) and 102% (inactive)
15,COc1ccccc1NC(=O)C1CC(c2ccc(F)cc2)=NO1 (stereo not given),99.7% (inactive)
16,c1coc2occoc=2o1,98.6% (inactive)
17,COc1cnc2c(c1)C(=O)c1c-2n(CCCNCCN2CCOCC2)c(=O)c2cc([N+](=O)[O-])ccc12,-27% (active)
18,Nc1ccc2cc(Br)c3ccccc3c2c1,4.15% (active)
19,C#Cc1cccc(Nc2nc3ccc([N+](=O)[O-])cc3nc2Nc2cccc(C#C)c2)c1,-45.9% (active)
20,NS(=O)(=O)c1ccc(Nc2nc(N/N=C/CCc3ccccc3)nc(Nc3ccccc3)n2)cc1,88.6% (inactive)

row,Compound,growth
1,OCc1cccnc1,102% (inactive)
2,COc1ccc(Cn2c(C(N)=O)cc3c2-c2nc(N)ncc2CCC3)cc1,82.1% (inactive)
3,CC(C)CCC[C@@H](C)[C@H]1CCC2C3=CCC4C(=O)C=CC(=O)C4C3CC[C@@]21C (stereo not given in full),2.69% (active)
4,CCCCNc1cc(C(=O)O)cc(S(N)(=O)=O)c1Oc1ccccc1,94.1% (inactive)
5,CS(=O)(=O)Nc1cc(-c2ccc3ncc(C#N)c(NCc4ccccc4O)c3c2)cnc1Cl,-23.1% (active)
6,COc1ccc2cc3[n+](cc2c1OC)CCc1cc2c(cc1-3)OCO2,1.68% (active)
7,COc1cccc(C2CC(=O)Nc3cc4c(cc32)CCC4)c1OC (stereo not given),-2.82% (active)
8,O=C(O)c1ccc2cccnc2c1O,-31.1% (active)
9,C/C(=N\O)c1ccc(NC(=O)CSc2nnc(-c3ccccc3)n2-c2ccccc2)cc1,75.4% (inactive)
10,COc1ccccc1CNCCCN1C(=O)c2ccc3c4c(ccc(c24)C1=O)C(=O)N(CCCNCCCCNCCCCN)C3=O,-47% (active)
11,O=C(Nc1cc(C(F)(F)F)cc(C(F)(F)F)c1)Nc1ccc2oc(=O)ccc2c1,-5.53% (active)
12,N#CC1C(C#N)C(C(=O)c2ccc(Br)cc2)N2c3ccccc3C=CC12 (stereo not given),-7.38% (active)
13,C=CCn1c(SCC(=O)Nc2ccc(OC)cc2)nnc1-c1ccc(Cl)cc1,81% (inactive)
14,CC(=O)c1c(Nc2cccc(F)c2)[nH]c2c(Cl)cc(Cl)c(Cl)c2c1=O,-10.2% (active)
15,CC(=O)c1nn(-c2ccc(C)cc2)cc1C(=O)c1cc2c(ccc3ccccc32)oc1=O,118% (inactive)
16,CC(=O)Oc1ccccc1C(=O)N(Cc1ccc2c(Cl)cc(Cl)c(O)c2n1)c1ccccc1,40.9% (inactive)
17,CCOC(=O)/C=C1/SC(=Nc2ccc(C#N)cc2)N(Cc2ccco2)C1=O,27.5% (inactive)
18,COCCc1ccc(OCC(O)CNC(C)C)cc1 (stereo not given),113% (inactive)
19,Cn1cc(-c2nc(-c3c[nH]c4ccncc34)cs2)c2cc(Br)ccc21,-71.8% (active)
20,COc1ccc(/C=C/C(=O)Nc2ccc(-c3nc4ccc(F)cc4s3)cc2)cc1,-12.9% (active)
